In PubChem BioAssay (NCATS):
Results filed as inconclusive are left out. Where a call stands in place of a potency, no number is given. Values without a mark were called inactive. Calls of active or inactive are those of the source. Calls follow the shape of the dose curve; as a rule, active = well fitted curve in the direction sought with a large enough effect; inconclusive = small, poorly fitted or top-dose-only effect, or another doubt; inactive = no such curve, though single readings can be large; an effect the other way counts as inactive or inconclusive.

How the values were obtained:
[1] = target: Cellular tumor antigen p53 (Homo sapiens) (UniProt P04637); assay: Primary qHTS for small molecule compounds that upregulate eGFP-tagged delta133p53alpha (in N-terminal) cells. (AID 2060322); settings: NCI-H358 eGFP-delta133p53alpha fluorescence, 24 h; activation: stronger effect = higher value; also: nearly all actives have a fitted effect of over 75% in size; also: potency is read from the fitted curve at half-maximal effect;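 as to activation: cells pre-induced with doxycycline then dosed without doxycycline; series mostly up to about 56 µM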
Sequence of Cellular tumor antigen p53 (Homo sapiens) (P04637 whole entry, looked up): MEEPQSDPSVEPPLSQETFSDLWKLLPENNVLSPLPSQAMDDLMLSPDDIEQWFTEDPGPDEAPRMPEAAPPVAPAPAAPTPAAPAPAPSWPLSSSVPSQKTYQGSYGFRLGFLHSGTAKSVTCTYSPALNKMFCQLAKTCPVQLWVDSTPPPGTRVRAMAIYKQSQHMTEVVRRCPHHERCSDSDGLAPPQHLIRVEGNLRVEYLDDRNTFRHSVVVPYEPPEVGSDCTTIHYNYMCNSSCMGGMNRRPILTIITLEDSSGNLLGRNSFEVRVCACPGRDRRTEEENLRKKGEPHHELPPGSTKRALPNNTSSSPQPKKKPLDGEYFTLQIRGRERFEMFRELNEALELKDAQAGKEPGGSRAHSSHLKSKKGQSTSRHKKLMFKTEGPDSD
How it was run: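 NCI-H358 cells pre-induced 24 h with 10 ng/ml doxycycline for eGFP-delta133p53alpha, plated dox-free and exposed 24 h at 37C to titrated compounds. Fixed, Hoechst-stained; gated GFP peak intensity by laser scanning cytometry, normalized to DMSO (0%) and 57.5 uM 5-azacytidine (100%).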

[2] = target: Aldehyde dehydrogenase, mitochondrial (Homo sapiens) (UniProt P05091); assay: qHTS for Inhibitors of the Aldehyde Dehydrogenase Family (ALDH2) Primary screen (AID 2061308); also: nearly all actives have a fitted effect of over 55% in size
[3] = target: Retinaldehyde dehydrogenase 3 (Homo sapiens) (UniProt P47895); assay: qHTS for Inhibitors of the Aldehyde Dehydrogenase Family (ALDH1A3) Primary screen (AID 2061315)

SMILES | activation [1] | Potency [2] | Potency [3] | Potency [1] | activity change, negative = inhibition [2] | activity change, negative = inhibition [3]
CC1(C)CCCC2(C)C(CO)C3CCC2C31 (stereo not drawn) | 24.1% | inactive | inactive |  |  | 
CCNc1nc(Nc2cc(F)c(C(=O)N3CCOCC3)cc2OC)ncc1C(F)(F)F | 10.7% | inactive | inactive |  |  | 
COc1cccc(CN(C(=O)CC(C)(C)C)[C@H]2C[C@H](C(=O)N3CCNCC3)N(Cc3ccc4c(c3)OCO4)C2)c1 | 1% | inactive | inactive |  |  | 
COC(=O)c1cc(OC)cc(OC)c1C(=O)c1c(OC)cc2c(c1O)C1CCCC(C)(O2)O1 (stereo not drawn) | 14.5% | inactive | inactive |  |  | 
COC(=O)/C=C/C12COC(C)(C)C1C(O)C(OC(C)=O)C1(C)C2CCC2(C)C(c3ccoc3)OC(=O)C3OC321 (stereo not drawn) | 11.5% | inactive | inactive |  |  | 
Cc1ccc(C)c(NC(=O)CNS(=O)(=O)c2ccc3[nH]c(=O)oc3c2)c1 | 17% | inactive | inactive |  |  | 
COc1c2c(c(C)c3c1C(=O)OC3)O[C@@]1(C)C[C@@H](O)[C@]34O[C@](OC)(CC[C@]3(C)[C@H]1C2)OC4(C)C | -1.53% | inactive | inactive |  |  | 
COC(=O)CC1(O)C(=O)Nc2ccccc21 (stereo not drawn) | -1.79% | inactive | inactive |  |  | 
O=S(=O)(Nc1ccc(C(O)(C(F)(F)F)C(F)(F)F)cc1)c1cccs1 | -12.3% | inactive | inactive |  |  | 
CCOc1ncc(S(=O)(=O)N2CCN(CC)CC2)cc1-c1nc2c(CC)n(CCOC)nc2c(=O)[nH]1 | -9.07% | inactive | inactive |  |  | 
CC(C)CC(=O)OC[C@@]1(O)C[C@@]23CC[C@H]4[C@@](C)(CCC[C@@]4(C)C(=O)O)[C@@H]2CC[C@@H]1C3 | -13% | inactive | inactive |  |  | 
COc1ccc2c(NC(=O)Nc3cccc(C(F)(F)F)n3)ccnc2c1 | 16.1% | inactive | inactive |  |  | 
CC1(C)CCC2(C(=O)OC3OC(COC4OC(CO)C(O)C(O)C4O)C(O)C(O)C3O)CCC3(C)C(=CCC4C5(C)CCC(O)C(C)(C(=O)O)C5CCC43C)C2C1O (stereo not drawn) | 5.34% | inactive | inactive |  |  | 
O=C1C=CC2OC(c3ccccc3)C(O)C2O1 (stereo not drawn) |  | inactive | inactive | 30.1 µM (active) |  | 
C=CC(C)(O)CC/C=C(/C)C(=O)OC1C(OC2OCC(OC3OC(CO)C(O)C(O)C3O)C(OC3OCC(O)C(OC4OC(C)C(O)C(O)C4O)C3O)C2O)COC(OC(=O)C23CCC(C)(C)CC2C2=CCC4C5(C)CCC(OC6OC(CO)C(OC7OC(CO)C(O)C(OC8OCC(O)C(O)C8O)C7O)C(O)C6O)C(C)(C)C5CCC4(C)C2(C)CC3O)C1O (stereo not drawn) | -12.2% |  |  |  | 0.572% [at 11.2 µM] | 8.04% [at 11.2 µM]
C[C@@H]1O[C@@H](OC2C(CO)OC(OCC3OC(OC(=O)[C@]45CCC(C)(C)CC4C4=CCC6[C@@]7(C)CC[C@@H](O)[C@](C)(C(=O)O)C7CC[C@@]6(C)[C@]4(C)CC5)C(O)C(O)C3O)C(O)C2O)[C@H](O)[C@H](O)[C@H]1O (stereo partly drawn) | -3.82% | inactive | inactive |  |  | 
COc1cccc(NCCC2(c3ccccc3)CC(C)(C)OC(C)(C)C2)c1 |  | inactive | inactive | 21.7 µM (active) |  | 
C=C1C2=CC(O)C(C)C1(C)CC/C(C)=C/CCC1(C)OC1C2=O (stereo not drawn) | 0.763% | inactive | inactive |  |  | 

SMILES | activation [1] | Potency [2] | Potency [3] | Potency [1] | activity change, negative = inhibition [2] | activity change, negative = inhibition [3]
COc1ccc(C2=CC(=O)OC2Cc2ccc(O)cc2)c(O)c1 (stereo not drawn) | -20.6% | inactive | inactive |  |  | 
NC(=O)C(O[C@@H]1O[C@H](CO[C@@H]2O[C@H](CO)[C@@H](O)[C@H](O)[C@H]2O)[C@@H](O)[C@H](O)[C@H]1O)c1ccccc1 (stereo partly drawn) | -6.11% | inactive | inactive |  |  | 
Cc1ccccc1C(=O)Nc1ccc(C(=O)N2CCC[C@@H](O)c3cc(Cl)ccc32)c(C)c1 | 0% | inactive | inactive |  |  | 
C[C@@H]1O[C@@H](O[C@H]2[C@@H]3C=CO[C@@H](O[C@@H]4O[C@H](CO)[C@@H](O)[C@H](O)[C@H]4O)[C@@H]3[C@@]3(CO)O[C@@H]23)[C@H](OC(=O)/C=C/c2ccc(O)cc2)[C@H](O)[C@H]1O | 6.87% | inactive | inactive |  |  | 
C[C@H]1/C=C/C=C/C=C/C=C/C=C/[C@@H](O)[C@H](C(=O)O)[C@H](O)C[C@H](O)CCC[C@H](O)C[C@H](O)C[C@H](O)[C@@H](C)C(=O)O[C@@H]1C | 13.7% | inactive | inactive |  |  | 
CC(=O)OC1CC2(C)C(CCC(C)C23Cc2c(O)cc(CO)c(C=O)c2O3)C(C)(C)C1O (stereo not drawn) | 23.7% | inactive | inactive |  |  | 
CC1(O)CCC2C(C3C1CCC3(C)O)C2(C)C (stereo not drawn) | -1.79% | inactive | inactive |  |  | 
CCC(C)C1NC(=O)C(Cc2ccccc2)NC(=O)C(CCCCCC(=O)C(O)CO)NC(=O)C2CCCCN2C1=O (stereo not drawn) | -9.92% | inactive | inactive |  |  | 
CC(=O)O[C@@H]1[C@@H](O)[C@H](O[C@H]2CC[C@]34C[C@]35CC[C@]3(C)[C@@H]([C@@]6(C)CC[C@@H](C(C)(C)O)O6)[C@@H](O)C[C@@]3(C)[C@@H]5C[C@H](O[C@@H]3O[C@H](CO)[C@@H](O)[C@H](O)[C@H]3O)[C@H]4C2(C)C)OC[C@H]1O | 15% | inactive | inactive |  |  | 
C[C@@H]1CC[C@H]2C(C)(C)[C@H](O)[C@H](O)C[C@]2(C)[C@@]12Cc1c(O)cc3c(c1O2)CNC3=O | -3.82% | inactive | inactive |  |  | 
CC(CCC1C(C(=O)O)=CC(=O)CC1(C)C)O[C@@H]1O[C@H](CO)[C@@H](O)[C@H](O)[C@H]1O (stereo partly drawn) | -11.5% | inactive | inactive |  |  | 
COC1C(O)C(OC2CCC3(C)C(CCC45CCC6C7(COC(=O)C7)OC4(O)C6(C)CCC35)C2)OC(C)C1OC1OC(CO)C(OC2OC(CO)C(O)C(O)C2O)C(O)C1O (stereo not drawn) | 1.53% | inactive | inactive |  |  | 
CC(=O)OC[C@]12[C@@H](OC(=O)c3ccoc3)C[C@@H]3[C@@H](OC(C)=O)[C@]1(OC3(C)C)[C@@](C)(O)C[C@H](OC(=O)c1ccoc1)[C@@H]2OC(=O)c1ccoc1 | -9.16% | inactive | inactive |  |  | 
COc1c2c(c(C)c3c1C(=O)OC3)OC1(C)CC(O)C34OC(OC)(OC3(C)C)C(O)CC4(C)C1C2 (stereo not drawn) | -2.29% | inactive | inactive |  |  | 
COc1cc(/C=C/CO)ccc1O[C@@H]1O[C@H](CO)[C@@H](O)[C@H](O)[C@H]1O | -6.25% | inactive | inactive |  |  | 
C[C@@H]1O[C@@H](O[C@H]2[C@H](O)[C@@H](O)[C@H](OC[C@H]3O[C@@H](OC(=O)[C@]45CCC(C)(C)C[C@H]4C4=CCC6[C@@]7(C)C[C@H](O)[C@H](O[C@@H]8O[C@H](CO)[C@@H](O)[C@H](O)[C@H]8O)[C@@](C)(C(=O)O)C7CC[C@@]6(C)[C@]4(C)CC5)[C@H](O[C@@H]4O[C@H](CO)[C@@H](O)[C@H](O)[C@H]4O)[C@@H](O)[C@@H]3O)O[C@@H]2CO)[C@H](O)[C@H](O)[C@H]1O (stereo partly drawn) | 18.8% |  |  |  | 8.16% [at 11.2 µM] | -4.1% [at 11.2 µM]
CC1=C(C)C(=O)OC(C(C)C2C(O)CC3C4C5OC5C5(O)CC(OC6OC(CO)C(O)C(O)C6O)CC(O)C5(C)C4CCC32C)C1 (stereo not drawn) | -6.87% | inactive | inactive |  |  | 
CCCOc1ccc(S(=O)(=O)N2CCN(CCO)CC2)cc1-c1nc2c(CCC)cn(CC)c2c(=O)[nH]1 | -0.893% | inactive | inactive |  |  | 
